According to publication PMC7862700, “An all-to-all approach to the identification of sequence-specific readers for epigenetic DNA modifications on cytosine”:

Experiments:
Test in all cases: DAPPL (digital affinity profiling via proximity ligation, sequencing); 10 mM Tris-HCl pH 7.5, 50 mM NaCl, 1 mM DTT, 4% glycerol, room temperature, 30 min; GST-TFs on glutathione beads, 16-mer random dsDNA library, 0.1% formaldehyde crosslink after washing; high values mean tight binding
Conditions in all cases: protein: recombinant; tags: N-terminal GST; dsDNA, one strand shown
FLI1 = molecular target: T1, FLI1 (Homo sapiens, UniProt Q01543 1-452)
T1 sequence: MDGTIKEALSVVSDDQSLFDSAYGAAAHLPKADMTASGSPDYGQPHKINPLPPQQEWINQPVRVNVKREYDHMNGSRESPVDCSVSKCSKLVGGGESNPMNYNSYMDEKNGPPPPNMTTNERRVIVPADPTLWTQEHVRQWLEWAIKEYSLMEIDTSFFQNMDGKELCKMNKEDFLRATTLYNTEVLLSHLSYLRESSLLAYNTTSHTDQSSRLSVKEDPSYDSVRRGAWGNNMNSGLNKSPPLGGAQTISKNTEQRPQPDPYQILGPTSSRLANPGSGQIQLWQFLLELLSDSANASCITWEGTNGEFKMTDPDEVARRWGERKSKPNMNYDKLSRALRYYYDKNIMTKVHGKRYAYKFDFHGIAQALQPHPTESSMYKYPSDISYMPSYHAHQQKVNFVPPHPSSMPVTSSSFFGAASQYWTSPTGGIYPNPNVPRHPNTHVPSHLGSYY
Procedure, shortened: (§1)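 After expression in yeast as GST fusions, human transcription factors were bound to glutathione beads, DNA-barcoded and mixed with a tag-only sample. The pools were incubated with 200 nmole of a 16-mer random double-stranded DNA library in Tris/NaCl/DTT/glycerol buffer (30 min, room temperature), washed and crosslinked with 0.1% formaldehyde. Proximity ligation with BsaI/T4 ligase ran for 1 h at 37 °C, before PCR amplification and sequencing on an Illumina NextSeq500. Binding signal is a hexamer's read frequency for a factor divided by its frequency for the tag-only sample.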

ELK1 = molecular target: T2, ELK1 (Homo sapiens, UniProt P19419 1-428)
T2 sequence: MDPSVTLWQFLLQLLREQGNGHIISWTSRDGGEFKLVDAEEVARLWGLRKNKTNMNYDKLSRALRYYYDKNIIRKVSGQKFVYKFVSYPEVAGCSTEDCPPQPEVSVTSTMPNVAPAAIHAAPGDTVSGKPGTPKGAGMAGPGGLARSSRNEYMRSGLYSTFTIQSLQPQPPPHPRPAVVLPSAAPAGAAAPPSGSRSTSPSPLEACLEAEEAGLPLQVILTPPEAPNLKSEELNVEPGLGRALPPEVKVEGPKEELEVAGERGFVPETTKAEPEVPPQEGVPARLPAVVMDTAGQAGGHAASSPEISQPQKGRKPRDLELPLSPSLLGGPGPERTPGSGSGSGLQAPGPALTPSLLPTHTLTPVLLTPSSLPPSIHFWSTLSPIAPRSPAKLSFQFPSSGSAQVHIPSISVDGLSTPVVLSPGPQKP
Procedure, shortened: as §1

GABPA = molecular target: T3, GABPA (Homo sapiens, UniProt Q06546 1-454)
T3 sequence: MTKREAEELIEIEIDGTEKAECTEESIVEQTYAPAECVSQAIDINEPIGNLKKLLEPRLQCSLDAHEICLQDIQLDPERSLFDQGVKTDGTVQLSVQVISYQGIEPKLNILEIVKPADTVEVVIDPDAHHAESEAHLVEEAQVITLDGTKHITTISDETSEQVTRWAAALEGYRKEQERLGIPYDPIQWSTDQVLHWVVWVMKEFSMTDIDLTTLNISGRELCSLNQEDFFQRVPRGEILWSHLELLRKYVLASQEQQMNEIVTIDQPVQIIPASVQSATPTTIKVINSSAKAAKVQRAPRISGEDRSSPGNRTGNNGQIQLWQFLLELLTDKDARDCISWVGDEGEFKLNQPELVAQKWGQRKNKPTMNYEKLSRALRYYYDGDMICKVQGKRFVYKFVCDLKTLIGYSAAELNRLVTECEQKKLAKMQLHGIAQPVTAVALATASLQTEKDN
Procedure, shortened: as §1

ERG = molecular target: T4, ERG (Homo sapiens, UniProt P11308 1-479)
T4 sequence: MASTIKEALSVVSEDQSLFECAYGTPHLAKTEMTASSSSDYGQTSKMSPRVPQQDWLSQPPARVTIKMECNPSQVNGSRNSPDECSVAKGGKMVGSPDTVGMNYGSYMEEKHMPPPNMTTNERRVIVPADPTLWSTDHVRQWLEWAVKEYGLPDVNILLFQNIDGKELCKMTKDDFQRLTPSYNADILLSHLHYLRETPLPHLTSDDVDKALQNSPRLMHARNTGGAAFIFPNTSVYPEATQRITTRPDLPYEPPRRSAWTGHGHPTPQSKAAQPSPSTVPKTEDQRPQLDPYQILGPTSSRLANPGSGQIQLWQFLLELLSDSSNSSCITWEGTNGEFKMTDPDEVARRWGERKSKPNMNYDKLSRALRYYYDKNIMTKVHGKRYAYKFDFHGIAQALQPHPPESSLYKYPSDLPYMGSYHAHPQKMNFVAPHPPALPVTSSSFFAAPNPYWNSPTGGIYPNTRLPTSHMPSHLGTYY
Procedure, shortened: as §1

ELF1 = ELF1 (Homo sapiens, UniProt P32519 1-619)
Procedure, shortened: as §1

EHF = molecular target: T5, EHF (Homo sapiens, UniProt Q9NZC4 1-300)
T5 sequence: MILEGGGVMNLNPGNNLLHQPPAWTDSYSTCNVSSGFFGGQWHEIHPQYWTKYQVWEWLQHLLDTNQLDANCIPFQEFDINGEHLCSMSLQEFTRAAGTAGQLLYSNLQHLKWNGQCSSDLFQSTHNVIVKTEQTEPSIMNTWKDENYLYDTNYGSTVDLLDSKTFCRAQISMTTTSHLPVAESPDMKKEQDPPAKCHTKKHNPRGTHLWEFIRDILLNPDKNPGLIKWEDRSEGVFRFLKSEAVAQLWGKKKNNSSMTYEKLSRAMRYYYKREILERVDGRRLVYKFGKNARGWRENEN
Procedure, shortened: as §1

SPI1 = SPI1 (Homo sapiens, UniProt P17947 1-270)
Procedure, shortened: as §1

SPIB = SPIB (Homo sapiens, UniProt Q01892 1-262)
Procedure, shortened: as §1

ELK3 = molecular target: T6, ELK3 (Homo sapiens, UniProt P41970 1-407)
T6 sequence: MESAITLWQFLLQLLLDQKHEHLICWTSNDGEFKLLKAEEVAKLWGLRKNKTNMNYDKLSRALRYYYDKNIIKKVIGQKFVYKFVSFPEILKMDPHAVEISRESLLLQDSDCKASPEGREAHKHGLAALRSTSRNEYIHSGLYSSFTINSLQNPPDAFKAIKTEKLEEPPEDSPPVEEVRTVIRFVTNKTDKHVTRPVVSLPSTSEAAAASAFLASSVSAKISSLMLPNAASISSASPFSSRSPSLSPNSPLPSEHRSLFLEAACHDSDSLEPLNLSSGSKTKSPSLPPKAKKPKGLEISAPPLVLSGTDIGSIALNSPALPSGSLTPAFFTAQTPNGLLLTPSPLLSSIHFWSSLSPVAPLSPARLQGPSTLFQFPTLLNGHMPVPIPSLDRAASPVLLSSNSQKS
Procedure, shortened: as §1

Sequence of SPIB (Q01892 whole entry): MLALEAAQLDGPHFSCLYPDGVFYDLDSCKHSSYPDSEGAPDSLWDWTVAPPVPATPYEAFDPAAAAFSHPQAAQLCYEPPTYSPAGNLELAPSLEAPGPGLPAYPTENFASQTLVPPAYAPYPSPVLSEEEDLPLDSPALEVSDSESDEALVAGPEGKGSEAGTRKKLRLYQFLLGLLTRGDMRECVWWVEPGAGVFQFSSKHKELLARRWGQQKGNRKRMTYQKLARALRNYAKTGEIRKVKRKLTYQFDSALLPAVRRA
Sequence of ELF1 (P32519 whole entry): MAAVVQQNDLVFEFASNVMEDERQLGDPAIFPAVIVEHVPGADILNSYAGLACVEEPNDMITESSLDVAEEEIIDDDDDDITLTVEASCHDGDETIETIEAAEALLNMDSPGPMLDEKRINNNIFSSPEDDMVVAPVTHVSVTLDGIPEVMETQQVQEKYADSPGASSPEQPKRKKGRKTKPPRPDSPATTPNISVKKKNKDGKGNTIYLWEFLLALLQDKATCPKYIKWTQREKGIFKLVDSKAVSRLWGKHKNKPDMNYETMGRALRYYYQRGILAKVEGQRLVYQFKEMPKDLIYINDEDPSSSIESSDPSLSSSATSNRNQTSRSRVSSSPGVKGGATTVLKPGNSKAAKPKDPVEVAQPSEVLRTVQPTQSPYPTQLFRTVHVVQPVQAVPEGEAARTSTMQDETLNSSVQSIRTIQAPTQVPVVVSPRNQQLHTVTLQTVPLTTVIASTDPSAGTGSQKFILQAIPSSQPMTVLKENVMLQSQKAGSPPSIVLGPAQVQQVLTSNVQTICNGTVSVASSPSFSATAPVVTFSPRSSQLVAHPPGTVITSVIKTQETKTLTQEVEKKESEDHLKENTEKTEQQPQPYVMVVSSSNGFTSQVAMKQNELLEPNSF

CTGCGG
binding signal (FLI1): 1.23 fold enrichment (6-mer frequency, TF over GST control)
binding signal (ELK1): 1.26 fold enrichment (6-mer frequency, TF over GST control)
binding signal (GABPA): 1.05 fold enrichment (6-mer frequency, TF over GST control)
binding signal (ERG): 1.1 fold enrichment (6-mer frequency, TF over GST control)
binding signal (ELF1): 1.18 fold enrichment (6-mer frequency, TF over GST control)
binding signal (EHF): 1.3 fold enrichment (6-mer frequency, TF over GST control)
binding signal (SPI1): 1.03 fold enrichment (6-mer frequency, TF over GST control)
binding signal (SPIB): 1.09 fold enrichment (6-mer frequency, TF over GST control)
binding signal (ELK3): 1.05 fold enrichment (6-mer frequency, TF over GST control)
